Pf growth 48h – Primary qHTS for delayed death inhibitors of the malarial parasite plastid, 48 hour incubation; P. falciparum luciferase growth in erythrocytes, 48 h; Potency, µM (top dose mostly 28.7 µM), hits mostly inhibitors; actives 5.9% (n = 310,000); AID 504832, 2011
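Luciferase-expressing parasites in RBCs, 2% Hct / 0.1% parasitemia final; RPMI 1640 + 0.5% Albumax; 37 C, 5% CO2, one generation; luminescence read-out, lower signal = inhibition.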
AMA1-RON2 inh – qHTS for Inhibitors of AMA1-RON; Towards Development of Antimalarial Drug Lead: Primary Screen; AlphaScreen AMA1-biotinylated RON2 peptide binding; Potency, µM (series often up to 58.2 µM), hits mostly inhibitors; actives 0.2% (n = 360,000); also: nearly all actives have a fitted effect of over 45% in size
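AMA1 (3D7) with his tag at 25 nM final met compounds first, then biotinylated RON2 peptide at 25 nM; detection used donor plus acceptor beads, 10 µg/mL apiece, read by AlphaScreen after 30 min at room temperature.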
Pf growth 96h – Primary qHTS for delayed death inhibitors of the malarial parasite plastid, 96 hour incubation. Potency, µM (titrated, usually from 28.7 µM), actives largely listed as inhibitors. P. falciparum luciferase reporter growth, 96 h. actives 6.9% (n = 320,000)
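Compounds incubated with erythrocytes infected by luciferase-expressing P. falciparum (2% hematocrit, 0.05% parasitemia final) for 96 hours, 37 C in 5% CO2. Growth inhibition scored as decreased luciferase luminescence.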
HCV inh – qHTS Assay for Inhibitors of Hepatitis C Virus (HCV); Huh7.5.1 HCVcc-Cre infection, luciferase reporter, 44 h; Potency, µM (doses to about 41.8 µM), actives largely listed as inhibitors; actives 3.4% (n = 340,000)
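Luciferase read-out (15 sec integration) after a 15 min room-temperature substrate step quantifies HCVcc-Cre infection. Cells, 1,000 per well, had compound added 4 h post-plating, then virus at ~0.5 moi, and were cultured 44 h.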
Hits are given with their value; i = inactive; ? = inconclusive; nt = not tested or not shown; [ ] = remark or other dose. Only some compounds are listed: those with a hit (about 11% of all), similar ones and a draw of the others. Calls follow the shape of the dose curve; as a rule, active = well fitted curve in the direction sought with a large enough effect; inconclusive = small, poorly fitted or top-dose-only effect, or another doubt; inactive = no such curve, though single readings can be large; an effect the other way counts as inactive or inconclusive.

SMILES	Pf growth 48h	AMA1-RON2 inh	Pf growth 96h	HCV inh
Cc1[nH]c2ccccc2c1C(=O)CSc1nc2cc(S(=O)(=O)N3CCCCC3)ccc2o1	?	?	i	7.1µM
C=C1CCN(c2ccc(C(=O)NCc3ccc(OC)cc3)cc2[N+](=O)[O-])CC1	nt	i	nt	?
Cc1cccc(C)c1OCc1cc(C(=O)NCC2CC2)no1	?	i	15µM	i
CCCC(c1nnnn1C(C)(C)C)N1CCN(C(=O)c2ccco2)CC1 (stereo not drawn)	i	i	i	i
CCCCCCN(C(=O)CCCCCN1C(=O)NC(c2ccc(C3CCCCC3)cc2)C(C(=O)OCc2ccccc2)=C1C)C(C(=O)NCCCC)c1ccc(OCC(=O)OC)c(C(=O)OC)c1 (stereo not drawn)	2.9µM	nt	2.1µM	nt
COc1ccc(S(=O)(=O)N(C)C)cc1NC(=O)CN1CCN(C(=O)C2CC2)CC1	i	i	i	10µM
CCc1ccc(Nc2n[n+](-c3ccccc3)c(/C=C/c3ccccc3)s2)cc1	?	nt	1.2µM	nt
CC(C)CC1NC(=O)C(CCCN)NC(=O)C(C(C)C)NC(=O)C2CCCN2C(=O)C(Cc2ccccc2)NC(=O)C(CC(C)C)NC(=O)C(CCCN)NC(=O)C(C(C)C)NC(=O)C2CCCN2C(=O)C(Cc2ccccc2)NC1=O (stereo not drawn)	i	nt	2.4µM	nt
O=C(CC1C(=O)NCCN1Cc1cccc(Oc2ccccc2)c1)NCCc1cnccn1 (stereo not drawn)	i	i	?	i
COC(=O)c1sccc1NC(=O)Nc1ccc(F)cc1F	i	i	12µM	i
O=C(NN=C1CCCCCCCCCCC1)c1cccc(S(=O)(=O)N2CCOCC2)c1	i	i	i	i
CCC(c1nnnn1C1CCCC1)N1CCN(c2cccc(OC)c2)CC1 (stereo not drawn)	12µM	i	i	i
CCC(C)[C@H](NC(=O)N1CCN(c2cccc(C(F)(F)F)c2)CC1)C(=O)OC (stereo partly drawn)	nt	i	5.2µM	i
N#C/C(=C\c1cc(Br)ccc1F)C(=O)NC1CC1	i	i	i	i
N#Cc1ccccc1S(=O)(=O)N1CCN(C(=O)CN2CCCC2c2cccs2)CC1 (stereo not drawn)	9.3µM	i	4.7µM	i
O=C(c1cc(C2CC2)nn1-c1ccccc1)N1CCN(c2ccc(O)cc2)CC1	10µM	?	?	?
CCCCCCN(C(=O)CCCCCN1C(=O)NC(c2ccc([N+](=O)[O-])cc2)C(C(=O)OCc2ccccc2)=C1C)C(C(=O)NCCCC)C1CCCCC1 (stereo not drawn)	nt	i	nt	i
CN1C[C@@H]2C(c3ccccc3)C3(c4cccnc4)CC2(C3)[C@H]1c1ccccc1 (stereo partly drawn)	11.7µM	i	11.7µM	?
S=C1SCN(CC2CC2)CN1CC1CC1	?	i	5.22µM	?
O=[N+]([O-])c1ccc2c(c1)-c1ccccc1C2=NO	nt	i	nt	?
COc1cc(OC)cc(C(=O)NNC(=O)CN2C(=O)NC(C)(c3ccc(C)cc3)C2=O)c1 (stereo not drawn)	i	i	i	i[8.37 µM]
O=C(c1ccco1)N1CCC(c2nc3c(nnn3Cc3ccc(F)cc3)c(=O)[nH]2)CC1	?	i	i	i
Cn1c(=O)c2c(nc(SCCN3CCOCC3)n2C)n(C)c1=O	?	i	3.7µM	i
CCc1cccc2c(C(=O)CSc3nnc(C4CC4)o3)c[nH]c12	i	i	i	5.62µM
c1ccc(-c2nn3c(C4CCCCC4)nnc3s2)nc1	i	i	i	i
SMILES	Pf growth 48h	AMA1-RON2 inh	Pf growth 96h	HCV inh
COc1cccc(COc2cc3ccccc3nc2C)c1	i	i	i	5.6µM
Cc1ccc(-c2cn3cccc(C)c3n2)cc1	i	i	?	i
CN1C(=O)N(C)C2(c3ccccc3)Nn3c(s/c(=C/c4ccco4)c3=O)=NC12c1ccccc1 (stereo not drawn)	11.7µM	i	i	i
Cc1[nH]nc(-c2ccc(O)c(C)c2O)c1-c1cnn(-c2ccccc2)c1	i	i	nt	4µM
CSCCC(NC(=O)c1ccc(Cl)cc1Cl)C(=O)NCC(c1cccs1)N(C)C (stereo not drawn)	nt	i	nt	i
COc1ccc(N2CC(C(=O)OC(C)C(=O)c3ccccc3)CC2=O)cc1 (stereo not drawn)	i	i	i	i
Cc1ccc(CN(C(=O)c2csnn2)C(C(=O)NC2CCCC2)c2ccccn2)cc1 (stereo not drawn)	?	i	i	i
C=CCn1c(SCc2c(C)noc2C)nc2cc(C(=O)O)ccc2c1=O	i	i	nt	i
O=C(c1ccoc1)N1CCN(c2cc(-c3cccnc3)nc3cc(-c4cccc(Cl)c4)nn23)CC1	nt	i	nt	nt
O=C(CC(=O)Nc1nc(C23CC4CC(CC(C4)C2)C3)cs1)NCCO	13µM	i	9.3µM	i
O=C(O)c1cccc(S(=O)(=O)N2CCN(C(c3ccccc3)c3ccccc3)CC2)c1	10µM	i	13µM	i
CC1(C)Cc2ccccc2C(/C(=N\Nc2cccc(Cl)c2)C(N)=O)=N1	5.9µM	?	i	?
Cc1cc(=O)n2ccsc2n1	i	i	13µM	i
C=C(C)[C@H]1Cc2c(ccc3c2O[C@@H]2COc4cc(OC)c(OC)cc4[C@@H]2C3=O)O1	?	nt	6.75µM	nt
Cc1sc2nc(C(C)C)nc(SCC(=O)N3CCOCC3)c2c1C	i	i	i	i
CCn1cc(CCCC(=O)NCc2ccc(OC)cc2)c2ccccc21	2.3µM	i	i	?
Cc1ccc(-n2c(SCC(=O)N/N=C/c3c(C)nn(-c4ccccc4)c3C)nc3ccccc3c2=O)cc1	i	i	?	?
c1cc(CNC23CC4CC(CC(C4)C2)C3)ccn1	i	i	1.85µM	i
COc1ccc(NS(=O)(=O)c2cc(NC(=O)/C=C/c3ccccc3OC)ccc2N2CCCCC2)cc1	1µM	i	1µM	i
COC(=O)c1sccc1NC(=O)/C=C\c1ccc(Cl)cc1Cl	nt	i	i	i
CCCc1c(O)nc(SCCN(CC)CC)[nH]c1=O	i	i	nt	i
CC1(C)CC(NC(=O)c2sc3cc(Cl)ccc3c2Cl)CC(C)(C)N1	?	i	i	?
Cc1ccc(S(=O)(=O)Cn2nnnc2C(CC(C)C)N2CCN(C(=O)c3ccco3)CC2)cc1 (stereo not drawn)	12µM	i[11.6 µM]	1.7µM	i
Cn1nc(C(=O)Nc2ccc(S(=O)(=O)N3CCOCC3)cc2)c2ccccc2c1=O	i	i	?	i
CN(C)CCCNC(=O)OC1CC2CC1[C@H]1CCCCN1C2=O (stereo partly drawn)	nt	i	nt	nt
SMILES	Pf growth 48h	AMA1-RON2 inh	Pf growth 96h	HCV inh
Nc1c(Br)cc2oc(-c3ccccc3)nc2c1Br	i	i	i	i
COC(=O)CSc1ncnc2c1cnn2Cc1ccccc1	i	i	i	i
COC(=O)C1=C(CS(=O)(=O)c2cc(OC)ccc2OC)NC(=O)NC1c1ccc(O)c(OC)c1 (stereo not drawn)	i	i	10µM	i
C[N+](C)(C)CCCN(Cc1ccc2c(c1)OCO2)C(=O)NC1CCCCC1	?	i	?	3.2µM
COC(=O)c1cc(=O)n(Cc2cccs2)c(=NCc2cccs2)s1	i	i	nt	nt
NC(=O)[C@@H]1CC2(CC(c3cccc(NC(=O)[C@@H]4CCC(=O)N4)c3)=NO2)CN1C(=O)Cc1ccc([N+](=O)[O-])cc1 (stereo partly drawn)	i	i	i	i[8.37 µM]

From PubChem BioAssay
